# Laboratory results as given in PubChem BioAssay (NCI).
# Compounds without any hit were thinned out: in the full panel of roughly 79,000, 15% have a hit. Unmarked numbers belong to inactive results. Activity calls are given as the source filed them. Cut-off read from the data, not from the text of the source: active = growth inhibition above about 70%; inactive = the rest.
# Legend:
# [1] = NCI Yeast Anticancer Drug Screen. Data for the sgs1 strain (AID 173);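 note: 0% = growth of vehicle-only control cultures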; details: S. cerevisiae sgs1 mutant, stronger effect = higher value
# Method in brief: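 Read-out: yeast growth inhibition relative to vehicle controls, following compound exposure of a strain with a defined DNA repair/cell cycle alteration.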
# [2] = NCI Yeast Anticancer Drug Screen. Data for the mlh1 rad18 strain (AID 175); details: S. cerevisiae mlh1 rad18 strain growth inhibition, stronger effect = higher value
# Method in brief: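 Yeast w/ defined DNA-repair lesions; compound exposure; growth vs vehicle controls → % inhibition.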
# [3] = NCI Yeast Anticancer Drug Screen. Data for the rad18 strain (AID 177); details: S. cerevisiae rad18 mutant growth inhibition, stronger effect = higher value
# Method in brief: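 Readout: growth inhibition vs vehicle controls. Cells: genetically altered yeast strain, DNA repair defect.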
# [4] = NCI Yeast Anticancer Drug Screen. Data for the wt1 strain (AID 149);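 note: 0% = growth of vehicle-treated wt1 cultures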; details: S. cerevisiae wt1 strain (SPY 50644) growth inhibition, stronger effect = higher value
# Method in brief: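 Readout: yeast growth inhibition, normalised to vehicle controls, in the wt1 strain exposed to test compounds.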
# [5] = NCI Yeast Anticancer Drug Screen. Data for the rad50EPP+ strain (AID 151);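 note: 0% = growth of vehicle-treated control cultures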; details: S. cerevisiae rad50 mutant strain, stronger effect = higher value
# Method in brief: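 Growth inhibition read against vehicle controls in rad50EPP+ yeast, a strain altered in DNA damage repair, after compound exposure.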
# [6] = NCI Yeast Anticancer Drug Screen. Data for the mgt1 strain (AID 153); details: S. cerevisiae mgt1 mutant growth inhibition, stronger effect = higher value
# Method in brief: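 mgt1 yeast grown with test compound; read-out is growth inhibition versus vehicle-treated cultures.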
# [7] = NCI Yeast Anticancer Drug Screen. Data for the rad50 strain (AID 155);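 note: 0% = growth of vehicle-only cultures of the same strain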; details: S. cerevisiae rad50 strain growth inhibition, stronger effect = higher value
# Method in brief: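 Compounds were tested on a yeast strain with an engineered DNA damage repair alteration; the reported value is growth inhibition normalised to vehicle treatment.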
# [8] = NCI Yeast Anticancer Drug Screen. Data for the mec2-1 strain (AID 157); details: S. cerevisiae mec2-1 strain, stronger effect = higher value
# Method in brief: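 Yeast mec2-1 mutant treated with compound. Readout: growth inhibition vs vehicle controls.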
# [9] = NCI Yeast Anticancer Drug Screen. Data for the sgs1 mgt1 strain (AID 161);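 note: 0% = growth of cultures given vehicle only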; details: S. cerevisiae sgs1 mgt1 strain, stronger effect = higher value
# Method in brief: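 Genetically altered yeast, compound exposure, growth inhibition relative to vehicle.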
# [10] = NCI Yeast Anticancer Drug Screen. Data for the CLN2oe strain (AID 163);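 note: 0% = growth of vehicle-only control cultures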; details: S. cerevisiae CLN2oe strain, stronger effect = higher value
# Method in brief: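 Read-out: yeast growth inhibition, expressed relative to vehicle-only controls. The strain bears an engineered cell-cycle alteration.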
# [11] = NCI Yeast Anticancer Drug Screen. Data for the cln2 rad14 strain (AID 165);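 note: 0% = growth equal to vehicle treated cultures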; details: S. cerevisiae cln2 rad14 strain, stronger effect = higher value
# Method in brief: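 cln2 rad14 yeast strain; compound exposure; growth inhibition read vs vehicle controls.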
# [12] = NCI Yeast Anticancer Drug Screen. Data for the bub3 strain (AID 167); details: S. cerevisiae bub3 mutant strain, stronger effect = higher value
# Method in brief: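 Growth of a checkpoint-deficient yeast mutant is measured after compound exposure. Values represent inhibition relative to vehicle.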
# [13] = at 5.0 µM (retest, dose inferred, filed as 0.5)
# [14] = at 50.0 µM (retest, dose inferred, filed as 5.0)
smiles,measurement,setting,value
COC(=O)C1(N2CCOCC2)CCC([C@@H](c2ccccc2)C(C)[N+](=O)[O-])C1 (stereo partly specified),growth inhibition,[1]; at 1.2 µM,-1%
same,growth inhibition,[1]; at 3.7 µM,-1%
same,growth inhibition,[1]; at 11.0 µM,1%
same,growth inhibition,[1]; at 33.0 µM,7%
same,growth inhibition,[1]; at 100.0 µM,49%
same,growth inhibition,[2]; [13],3%
same,growth inhibition,[2]; [14],3%
same,growth inhibition,[2]; at 50.0 µM,27.5%
same,growth inhibition,[3]; at 1.2 µM,1%
same,growth inhibition,[3]; at 3.7 µM,2%
same,growth inhibition,[3]; at 11.0 µM,6%
same,growth inhibition,[3]; at 33.0 µM,14%
same,growth inhibition,[3]; at 100.0 µM,82% (active)
CN(Cc1cccc2ccccc12)Cc1cccc2ccccc12,growth inhibition,[4]; at 1.2 µM,1%
same,growth inhibition,[4]; at 3.7 µM,1%
same,growth inhibition,[4]; at 11.0 µM,-1%
same,growth inhibition,[4]; at 33.0 µM,-2%
same,growth inhibition,[4]; at 100.0 µM,-1%
same,growth inhibition,[5]; at 1.2 µM,-1%
same,growth inhibition,[5]; at 3.7 µM,5%
same,growth inhibition,[5]; at 11.0 µM,24%
same,growth inhibition,[5]; at 33.0 µM,34%
same,growth inhibition,[5]; at 100.0 µM,36%
same,growth inhibition,[6]; at 1.2 µM,-2%
same,growth inhibition,[6]; at 3.7 µM,-3%
same,growth inhibition,[6]; at 11.0 µM,-7%
same,growth inhibition,[6]; at 33.0 µM,-2%
same,growth inhibition,[6]; at 100.0 µM,3%
same,growth inhibition,[7]; at 1.2 µM,0%
same,growth inhibition,[7]; at 3.7 µM,-3%
same,growth inhibition,[7]; [13],1%
same,growth inhibition,[7]; at 11.0 µM,7%
same,growth inhibition,[7]; at 33.0 µM,6%
same,growth inhibition,[7]; [14],76% (active)
same,growth inhibition,[7]; at 50.0 µM,60.5%
same,growth inhibition,[7]; at 100.0 µM,9%
same,growth inhibition,[8]; at 1.2 µM,-2%
same,growth inhibition,[8]; at 3.7 µM,-2%
same,growth inhibition,[8]; [13],15%
same,growth inhibition,[8]; at 11.0 µM,-3%
same,growth inhibition,[8]; at 33.0 µM,1%
same,growth inhibition,[8]; [14],26%
same,growth inhibition,[8]; at 50.0 µM,16.7%
same,growth inhibition,[8]; at 100.0 µM,11%
same,growth inhibition,[9]; [13],2%
same,growth inhibition,[9]; [14],51%
same,growth inhibition,[9]; at 50.0 µM,59.7%
same,growth inhibition,[10]; at 1.2 µM,-3%
same,growth inhibition,[10]; at 3.7 µM,-6%
same,growth inhibition,[10]; at 11.0 µM,-18%
same,growth inhibition,[10]; at 33.0 µM,-15%
same,growth inhibition,[10]; at 100.0 µM,-17%
same,growth inhibition,[11]; [13],-17%
same,growth inhibition,[11]; [14],10%
same,growth inhibition,[11]; at 50.0 µM,33.2%
same,growth inhibition,[12]; at 1.2 µM,-2%
same,growth inhibition,[12]; at 3.7 µM,1%
same,growth inhibition,[12]; [13],-12%
same,growth inhibition,[12]; at 11.0 µM,-25%
same,growth inhibition,[12]; at 33.0 µM,6%
same,growth inhibition,[12]; [14],87% (active)
same,growth inhibition,[12]; at 50.0 µM,73.7% (active)
same,growth inhibition,[12]; at 100.0 µM,2%
same,growth inhibition,[1]; at 1.2 µM,2%
same,growth inhibition,[1]; at 3.7 µM,2%
same,growth inhibition,[1]; at 11.0 µM,2%
same,growth inhibition,[1]; at 33.0 µM,19%
same,growth inhibition,[1]; at 100.0 µM,24%
same,growth inhibition,[2]; [13],-10%
same,growth inhibition,[2]; [14],41%
same,growth inhibition,[2]; at 50.0 µM,57.8%
same,growth inhibition,[3]; at 1.2 µM,9%
same,growth inhibition,[3]; at 3.7 µM,6%
same,growth inhibition,[3]; at 11.0 µM,-20%
same,growth inhibition,[3]; at 33.0 µM,11%
same,growth inhibition,[3]; at 100.0 µM,6%
